The whole screen tested about 350,000 compounds, of which about 6,000 (1.7%) were called active. About 5% were inconclusive and are not listed. Rule as the data show it: active = CPE inhibition above about 20% (passing the limit was not always enough); inconclusive = no clear call, values can overlap the other calls; tested in BHK-21 cells. The entries come from a sample that favours actives as a whole.
Test: inhibitors of DENV2 cytopathic effect, primary screen, cell-based, plate reader, single concentration (AID 651640);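 also: 0% = median of neutral control wells and 100% = median of positive control wells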
Conditions: DENV2-infected cells, cytopathic effect rescue, at 9.99 µM, hits give high values

CPE inhibition, inactive:
COc1ccc(-c2cnc3c(c2)C(=O)N([C@H](C)CO)C[C@@H](C)[C@H](CN(C)C(=O)Cc2ccncc2)O3)cc1 -3.69%, CC(C)NC(=O)N(C)C[C@H]1Oc2c(NC(=O)C3CCCCC3)cccc2C(=O)N([C@@H](C)CO)C[C@H]1C -3.61%, CCCC#Cc1ccc([C@@H]2[C@@H](C#N)N(C(=O)C3CCCC3)[C@@H]2CO)cc1 -5.75%, CCC(=O)Nc1ccc2c(c1)OC[C@@H](C)N(Cc1cncnc1)C[C@H](C)[C@@H](OC)CN(C)C2=O 0.095%, CN1C(=O)c2cc(NC(=O)C3CCOCC3)ccc2OC[C@@H]2O[C@@H](CC(=O)NCC3CC3)CC[C@@H]21 -9.75%, Cc1noc(C)c1NC(=O)N(C)C[C@H]1OCCCC[C@@H](C)Oc2ccc(NC(=O)NC(C)C)cc2C(=O)N([C@@H](C)CO)C[C@H]1C 18%, CN(C)CC(=O)N[C@@H]1C[C@@H]2O[C@H](CO)CC[C@@H]2O[C@@H]1CCc1ccc(C#Cc2ccccc2)cc1 6.51%, C[C@@H]1CN([C@@H](C)CO)C(=O)c2cccc(NC(=O)CCCCCC(=O)Nc3ccccc3N)c2O[C@H]1CN(C)C(=O)Nc1ccccc1 4.08%, CO[C@H]1CN(C)C(=O)c2ccc(NS(=O)(=O)c3cn(C)cn3)cc2OC[C@H](C)N(C)C[C@H]1C -10.1%, CN(C)C(=O)CCc1ccc2c3c([nH]c2c1)[C@]1(CCC2CCCC2)[C@@H](C(=O)N2CCOCC2)C[C@H](CC(=O)NCc2ccco2)C(=O)N1CC3 -10.7%, COc1ccc(CNC(=O)C2CCCC2)cc1 -2.88%, COc1ccc(S(=O)(=O)Nc2ccc3c(c2)CC(=O)N([C@H](C)CO)C[C@H](C)[C@H](CN(C)C(=O)Nc2ccccc2)O3)cc1 -6.98%, COc1ccc(CN(C)C[C@@H]2Oc3ccc(NC(=O)Nc4ccc(F)cc4)cc3CC(=O)N([C@@H](C)CO)C[C@H]2C)cc1 2.99%, C=CCOc1c(CNn2cn[nH]c2=S)cccc1OC -7.79%, O=C(c1cccnc1)N1CC(=O)N2[C@H](CO)[C@@H](c3ccc(-c4ccc(F)cc4)cc3)[C@@H]2C1 -0.715%, CCN1[C@@H]2c3ccc(C4=CCCC4)c(=O)n3C[C@@H]2[C@@H](CO)[C@@H]1C(=O)NCc1ccccn1 -1.73%, C[C@H](O)C#Cc1cnc2c(c1)C(=O)N([C@H](C)CO)C[C@@H](C)[C@@H](CN(C)C(=O)Nc1ccc(C(F)(F)F)cc1)O2 -2.9%, CN1OC[C@@H]2CN(C(=O)c3ccc(-c4ccccc4)cc3)[C@H](c3ccc(-c4cccc(F)c4)cc3)C[C@@H]21 -4.1%, C[C@@H]1CCCCO[C@@H](CN(C)C(=O)Cc2ccccc2)[C@@H](C)CN([C@@H](C)CO)C(=O)c2cc(NC(=O)c3ccccc3)ccc2O1 -1.37%, COCC(=O)N(C)C[C@@H]1Oc2cc(C#CCC(C)C)ccc2S(=O)(=O)N([C@@H](C)CO)C[C@@H]1C -6.44%, O=C(Nc1ccc(CN2CCOCC2)cc1)c1cc(Cl)ccc1Cl 0.583%, CO[C@H]1O[C@H](CO)[C@@H](OC(=O)Nc2ccc(C(F)(F)F)cc2)[C@H](OC(=O)Nc2ccc3c(c2)OCO3)[C@H]1OC(=O)Nc1ccc2c(c1)OCO2 3.41%, O=C(CC1CC1)N1[C@H](CO)[C@@H]2c3ccccc3N(S(=O)(=O)c3ccc(F)cc3)C[C@@H]21 -3.84%, CC(C)(C)[S@@](=O)N1Cc2cc(C(=O)N3CCCCC3)nc(-c3cccc(-c4cccc(C#N)c4)c3)c2[C@H]1CCO -1%, Cc1noc(C)c1NC(=O)N(C)C[C@@H]1Oc2ccc(NC(=O)Nc3cccc4ccccc34)cc2CC(=O)N([C@@H](C)CO)C[C@H]1C 3.02%, C[C@H]1CN([C@@H](C)CO)C(=O)Cc2cc(NC(=O)Nc3ccc(F)cc3)ccc2O[C@H]1CN(C)S(=O)(=O)c1ccccc1 1.86%, Cc1c(C(=O)NCCCc2ccccc2)cccc1[N+](=O)[O-] 4.47%, COc1ccc(S(=O)(=O)N(C)C[C@@H]2OCCCC[C@H](C)Oc3ccc(NC(=O)NC4CCCCC4)cc3C(=O)N([C@H](C)CO)C[C@H]2C)cc1 -9.88%, CCCNC(=O)N1[C@@H](C#N)[C@H](c2ccc(-c3ccc(C(=O)N(C)C)cc3)cc2)[C@@H]1CO -5.96%, CN(C)C(=O)c1cccc(-c2ccc([C@H]3[C@H](CO)N4C(=O)CN(C(=O)Cc5ccccc5)C[C@@H]34)cc2)c1 4.14%, CCCC#Cc1ccc2c(c1)O[C@H](CN(C)C(=O)c1ccncc1)[C@H](C)CN([C@H](C)CO)S2(=O)=O -4.65%, COc1ccc(/C(C)=N/NC(=O)CCC(=O)Nc2ccc(Cl)cc2Cl)c(OC)c1 -1.9%, COc1cccc(NC(=O)CN(C)C(=O)Cc2ccc(Cl)cc2Cl)c1 -4.12%, C[C@@H](NC(=O)C[C@@H]1CC[C@H]2[C@@H](COC[C@@H](O)CN2C(=O)Nc2cccc(F)c2)O1)c1ccccc1 4.9%, O=C1CCC/C=C\C[C@@H](CC(=O)N(CCO)Cc2ccccc2)C(=O)NCCO1 -1.93%, COc1ccc(S(=O)(=O)N[C@@H]2CC[C@H](CC(=O)N3CCc4ccccc4C3)O[C@H]2CO)cc1 2.67%, O=C(C[C@@H]1CC[C@@H]2[C@H](COC[C@H](O)CN2C(=O)c2ccc3c(c2)OCO3)O1)NC1CCCC1 -0.397%, CC(C)NC(=O)N(C)C[C@H]1Oc2ncc(-c3cccc(C#N)c3)cc2C(=O)N([C@@H](C)CO)C[C@H]1C 1.79%, COc1ccccc1NC(=O)N[C@H]1CC[C@H](CCn2cc(-c3cccnc3)nn2)O[C@@H]1CO 7.27%, COCC(=O)N1[C@H](CO)[C@@H](c2ccccc2)[C@H]1CN(C)C(=O)c1ccncc1 -13.8%, C[C@@H]1CN([C@@H](C)CO)C(=O)c2c(c3ccccc3n2C)-c2ccccc2CO[C@H]1CN(C)Cc1cccc(C(=O)O)c1 8.1%, CCOc1ccc(C(=O)Nc2ccc(S(=O)(=O)Nc3cc(C)on3)cc2)cc1 1.57%, CN(C)C(=O)c1cccc(-c2ccc3c(c2)[C@@H]2[C@@H](CCN2Cc2nccs2)[C@@H](CO)N3)c1 -14%, C[C@H](CO)N1C[C@H](C)[C@@H](CN(C)CC2CC2)Oc2ccc(NC(=O)Nc3ccccc3)cc2CC1=O 7.45%, CCC(=O)N1CC2(CN(C(=O)Nc3ccccc3F)C2)c2c([nH]c3cc(OC)ccc23)[C@H]1CO 10.3%, O=C(C[C@H]1CC[C@@H]2[C@H](COC[C@H](O)CN2C(=O)c2ccc3c(c2)OCO3)O1)NC1CCC1 2.16%, C[C@H]1CN([C@@H](C)CO)C(=O)c2cccc(NS(=O)(=O)c3ccc(Cl)cc3)c2O[C@H]1CN(C)S(=O)(=O)c1ccc(Cl)cc1 -6.39%, Cc1noc(C)c1S(=O)(=O)N(C)C[C@@H]1OCc2ccccc2-c2ccccc2C(=O)N([C@@H](C)CO)C[C@H]1C 4.05%, COc1ccc(C(=O)/C=C/c2cccnc2)c(OC)c1 -6.66%, COc1cccc(-c2ccc3c(c2)O[C@H](CN(C)C(=O)c2ccccc2F)[C@@H](C)CN([C@@H](C)CO)S3(=O)=O)c1 -3.52%, CCCN1[C@H](C(=O)NC2Cc3ccccc3C2)[C@@H](CO)[C@@H]2Cn3c(cccc3=O)[C@@H]21 -9.85%, CN1C(=O)c2cc(NC(=O)C3CC3)ccc2OC[C@@H]2O[C@@H](CC(=O)NCC3CCCCC3)CC[C@@H]21 -7.29%, O=S(=O)(NC[C@H]1[C@H](c2ccccc2)[C@H](CO)N1CC1CC1)c1ccccc1 16.5%

CPE inhibition, active:
C[C@@H]1CN([C@@H](C)CO)C(=O)c2cc(NC(=O)Nc3ccc(C(F)(F)F)cc3)ccc2O[C@@H]1CN(C)Cc1ccncc1 31.1%, NC(=O)C1CCN(C(=O)COc2ccc3c4c(c(=O)oc3c2)CCC4)CC1 68.3%, Cc1ccc(S(=O)(=O)N(C)C[C@@H]2Oc3ccc(NC(=O)NC4CCCCC4)cc3C(=O)N([C@@H](C)CO)C[C@H]2C)cc1 23.4%, C[C@H]1CN([C@@H](C)CO)C(=O)c2cccc(NC(=O)Nc3cccc4ccccc34)c2O[C@@H]1CN(C)C(=O)NC1CCCCC1 43.8%, C/C=C(\C)C(=O)N1CC2(CC(c3cccc(NC(=O)CCCCC)c3)=NO2)C[C@@H]1C(N)=O (some centres not stated) 85.8%, C[C@H]1CN([C@@H](C)CO)C(=O)c2cc(NS(=O)(=O)c3cccs3)ccc2O[C@@H]1CN(C)C(=O)Nc1ccccc1 22.2%, C[C@@H]1CN([C@H](C)CO)C(=O)Cc2cc(NC(=O)Nc3cccc4ccccc34)ccc2O[C@@H]1CN(C)Cc1ccc(C(F)(F)F)cc1 20.3%, Cc1noc(C)c1S(=O)(=O)Nc1ccc2c(c1)CC(=O)N([C@@H](C)CO)C[C@@H](C)[C@@H](CN(C)C(=O)Nc1ccc(C(F)(F)F)cc1)O2 46.5%, CCC(CO)Oc1cc(NCc2ccccc2)c2ncn(C3CCCC3)c2c1 (configuration not stated) 64.4%, C[C@@H]1CN([C@@H](C)CO)C(=O)c2cccc(NS(=O)(=O)c3ccc(F)cc3)c2O[C@@H]1CN(C)Cc1ccc(C(=O)O)cc1 49.4%, CCOc1ccccc1Nc1ccc2nonc2c1[N+](=O)[O-] 22.7%, CC(C)(C)[S@](=O)N1Cc2cc(C(=O)N3CCCCC3)nc(-c3cccc(Br)c3)c2[C@@H]1CCO 41.3%, C[C@H](O)C#Cc1ccc([C@H]2[C@H](CO)N3CCCCN(C(=O)c4ccc(F)cc4)C[C@@H]23)cc1 41.2%, CO[C@H]1CN(C)C(=O)c2cc(NC(=O)c3nc4ccccc4s3)ccc2OC[C@H](C)N(Cc2cccnc2)C[C@@H]1C 21.1%
